Source: PubChem BioAssay (Tox21)
Results filed as inconclusive are left out. A call without a number means that no potency is given here. Unmarked numbers belong to inactive results. Calls of active or inactive are those of the source. Calls follow the shape of the dose curve; as a rule, active = well fitted curve in the direction sought with a large enough effect in the repeat runs; inconclusive = weak or mixed curves; inactive = no such curve, though single readings can be large; an effect the other way counts as inactive or inconclusive.

Experiments:
[1] = qHTS RealTime-Glo MT Cell Viability Assay in HepG2 cells - 40 hour (AID 1224870); also: nearly all actives have a fitted effect of over 50% in size
In short: (§1)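 HepG2 cells mixed with RealTime-Glo MT reagents (NanoLuc plus cell-permeant prosubstrate) were seeded at 600 cells/well, incubated 5 h at 37 C/5% CO2, then pinned with compounds in DMSO; nonlytic luminescence tracked viability during 40 h treatment.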

[2] = A CellTox Green Cytotoxicity Assay to monitor cytotoxicity in HEK293 cells - 40 hour (AID 1224871); also: nearly all actives have a fitted effect of over 45% in size; also: potency is read from the fitted curve at half-maximal effect
In short: (§2)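 HEK293 cells, 600/well, were preincubated 5 hours and then exposed to compounds at 37 C for up to 40 hours. A cell-impermeant cyanine dye staining dead-cell DNA was read by fluorescence at 0, 8, 16, 24, 32 and 40 h time points.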

[3] = qHTS RealTime-Glo MT Cell Viability Assay in HEK293 cells - 16 hour (AID 1224872); also: top concentration of the series differs between compounds; nearly all actives have a fitted effect of over 50% in size
In short: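 Nonlytic real-time viability readout: viable cells convert prosubstrate to NanoLuc substrate, giving luminescence proportional to live cell number. HEK293, 600 cells/well, compound added after 5 h, continuous culture at 37 C.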

[4] = qHTS RealTime-Glo MT Cell Viability Assay in HepG2 cells - 8 hour (AID 1224873); also: nearly all actives have a fitted effect of over 55% in size
In short: as §1

[5] = qHTS RealTime-Glo MT Cell Viability Assay in HEK293 cells - 40 hour (AID 1224874); settings: RealTime-Glo luminescence; max response: hits give low values; also: nearly all actives have a fitted effect of over 50% in size
In short: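 600 cells/well were plated with the nonlytic NanoLuc/prosubstrate reagent, pre-incubated 5 h, then given 23 nL of compound in DMSO. Incubation at 37 C for 40 h, with luminescence from viable-cell-reduced substrate read repeatedly from 0 h.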

[6] = A CellTox Green Cytotoxicity Assay to monitor cytotoxicity in HEK293 cells - 24 hour (AID 1224875); also: series mostly up to about 77 µM; nearly all actives have a fitted effect of over 45% in size
In short: as §2

[7] = A CellTox Green Cytotoxicity Assay to monitor cytotoxicity in HepG2 cells - 16 hour (AID 1224876); also: nearly all actives have a fitted effect of over 45% in size; also: potency is read from the fitted curve at half-maximal effect
In short: (§3)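 HepG2 cells, 600/well, preincubated 5 h with CellTox Green dye, then exposed to Tox21 compounds in DMSO at 37 C for up to 40 h. Dead-cell DNA fluorescence read at the indicated time point.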

[8] = qHTS RealTime-Glo MT Cell Viability Assay in HepG2 cells - 32 hour (AID 1224877); also: nearly all actives have a fitted effect of over 55% in size
In short: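 Luminescence read-out: viable HepG2 cells reduce a prosubstrate to a NanoLuc substrate, giving a signal proportional to live cell number. Reads taken at 0, 8, 16, 24, 32 and 40 h of compound exposure at 37 C.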

[9] = A CellTox Green Cytotoxicity Assay to monitor cytotoxicity in HepG2 cells - 24 hour (AID 1224878); also: nearly all actives have a fitted effect of over 45% in size; also: potency is read from the fitted curve at half-maximal effect
In short: as §3

[10] = A CellTox Green Cytotoxicity Assay to monitor cytotoxicity in HepG2 cells - 40 hour (AID 1224879); also: nearly all actives have a fitted effect of over 40% in size; also: potency is read from the fitted curve at half-maximal effect
In short: as §3

Structure (SMILES) | Potency [1] | Potency [2] | Potency [3] | outcome [4] | max response [5] | Potency [6] | Potency [7] | Potency [8] | Potency [9] | Potency [10] | activity change, negative = cytotoxic [1] | cytotoxicity increase [2] | activity change, negative = cytotoxicity [3] | viability change, negative = cytotoxic [4] | activity change [6] | cytotoxicity increase [7] | activity change, negative = cytotoxic [8] | cytotoxicity [9] | cytotoxicity increase [10]
CCCN(CCC)C(=O)C(CCC(=O)O)NC(=O)c1ccccc1 (stereo not given) | inactive | inactive | inactive | inactive | 3.51% | inactive | inactive | inactive | inactive | inactive |  |  |  |  |  |  |  |  | 
CCOc1ccc(NC(N)=O)cc1 | inactive | inactive | inactive | inactive | 4.66% | inactive | inactive | inactive | inactive | inactive |  |  |  |  |  |  |  |  | 
CC(C)C(=O)OC/C=C/c1ccccc1 | inactive | inactive | inactive | inactive | -2.31% | inactive | inactive | inactive | inactive | inactive |  |  |  |  |  |  |  |  | 
COC(=O)c1ccc2cc(C(=O)OC)ccc2c1 |  |  |  |  | -1.06% |  |  |  |  |  | -0.864% [at 15.8 µM] | 3.01% [at 15.8 µM] | -1.54% [at 15.8 µM] | 6.16% [at 15.8 µM] | 4.58% [at 15.8 µM, hits give high values] | -13.5% [at 15.8 µM] | 0.0732% [at 15.8 µM] | -14.4% [at 15.8 µM] | -18% [at 15.8 µM]
CC(=O)Nc1ccc(C)c(Cl)c1 | inactive | inactive | inactive | inactive | -13.2% | inactive | inactive | inactive | inactive | inactive |  |  |  |  |  |  |  |  | 
O=c1[nH]c(=O)n([C@H]2C[C@H](O)[C@@H](CO)O2)cc1C(F)(F)F | inactive | inactive | inactive | inactive | -15% | inactive | inactive | inactive | inactive | 19 µM (active) |  |  |  |  |  |  |  |  | 
C[C@]12C(=O)OC(=O)[C@H]1[C@H]1C=C[C@@H]2C1 | inactive | inactive | inactive | inactive | 10.7% | inactive | inactive | inactive | inactive | inactive |  |  |  |  |  |  |  |  | 
CC(C)(C)C1CCCCC1=O (stereo not given) | inactive | inactive | inactive | inactive | 10.3% | inactive | inactive | inactive | inactive | inactive |  |  |  |  |  |  |  |  | 
CO[C@@]1(NC(=O)CSCC#N)C(=O)N2C(C(=O)O)=C(CSc3nnnn3C)CS[C@@H]21 | inactive | inactive | inactive | inactive | 7.28% | inactive | inactive | inactive | inactive | inactive |  |  |  |  |  |  |  |  | 
CC(=O)N[C@@H](CC(C)C)C(=O)O | inactive | inactive | inactive | inactive | -2.78% | inactive | inactive | inactive | inactive | inactive |  |  |  |  |  |  |  |  | 
O=Cc1ccc(F)c(Br)c1 | inactive | inactive | inactive | inactive | 3.83% | inactive | inactive | inactive | inactive | inactive |  |  |  |  |  |  |  |  | 
CC(C)=CCC[C@](C)(O)[C@@H]1CC=C(C)CC1 | inactive | 49 µM (active) | inactive | inactive | -6.23% | inactive | 43.6 µM (active) | inactive | 43.6 µM (active) | 49 µM (active) |  |  |  |  |  |  |  |  | 
CCOC(=O)c1ccccc1O | inactive | inactive | inactive | inactive | 4.34% | inactive | inactive | inactive | inactive | inactive |  |  |  |  |  |  |  |  | 
NNS(=O)(=O)c1ccc(Oc2ccc(S(=O)(=O)NN)cc2)cc1 | inactive | inactive | inactive | inactive | 0.181% | inactive | inactive | inactive | inactive | inactive |  |  |  |  |  |  |  |  | 
CN(C)CC[C@@H](c1ccc(Cl)cc1)c1ccccn1 | inactive | inactive | inactive | inactive | -0.584% | inactive | inactive | inactive | inactive | inactive |  |  |  |  |  |  |  |  | 
